Results reported in publication PMC11574364.

Assays:
Assay in all cases: protein domain microarray probed with biotinylated miRNA; Domain array: 20 mM Tris-HCl pH 7.4, 200 mM KCl, 0.2 mM EDTA, 0.05% NP40, 2 ug/ul heparin, overnight 4 C. ORF array: PBS pH 7.0 with RNase inhibitor, 100 ng RNA; high values mean tight binding
Conditions in all cases: ssRNA
[1] = target: T1, RBM7 (Homo sapiens, UniProt Q9Y580)
T1 sequence: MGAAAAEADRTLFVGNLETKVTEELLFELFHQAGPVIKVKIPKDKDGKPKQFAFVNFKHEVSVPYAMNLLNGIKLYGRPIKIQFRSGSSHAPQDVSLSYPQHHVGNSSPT

[2] = target: T2, RNPC2 (Homo sapiens, UniProt Q14498)
T2 sequence: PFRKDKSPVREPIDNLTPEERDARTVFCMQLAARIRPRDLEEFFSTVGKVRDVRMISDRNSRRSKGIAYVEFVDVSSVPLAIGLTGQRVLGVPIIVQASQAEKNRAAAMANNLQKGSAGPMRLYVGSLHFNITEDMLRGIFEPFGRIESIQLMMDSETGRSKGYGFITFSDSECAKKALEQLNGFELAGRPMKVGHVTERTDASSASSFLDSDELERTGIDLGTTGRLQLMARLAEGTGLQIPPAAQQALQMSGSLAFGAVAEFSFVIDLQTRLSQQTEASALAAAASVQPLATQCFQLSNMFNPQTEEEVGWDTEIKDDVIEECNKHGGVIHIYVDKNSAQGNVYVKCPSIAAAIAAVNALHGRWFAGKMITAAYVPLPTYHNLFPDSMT

[3] = target: T3, RBM12B(4) (Homo sapiens, UniProt Q8IXT5)
T3 sequence: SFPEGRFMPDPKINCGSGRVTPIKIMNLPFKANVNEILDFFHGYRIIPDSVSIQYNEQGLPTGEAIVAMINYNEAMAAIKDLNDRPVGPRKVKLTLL

[4] = target: RED1(1)/ADARB1 (Homo sapiens, UniProt P78563)
[5] = target: T4, SON (Homo sapiens, UniProt P18583)
T4 sequence: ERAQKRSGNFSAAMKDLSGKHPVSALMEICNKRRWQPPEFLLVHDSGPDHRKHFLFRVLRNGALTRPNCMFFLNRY

[6] = target: KHDRBS1 (Homo sapiens, UniProt Q07666)
Sequence of KHDRBS1 (Q07666 85-210): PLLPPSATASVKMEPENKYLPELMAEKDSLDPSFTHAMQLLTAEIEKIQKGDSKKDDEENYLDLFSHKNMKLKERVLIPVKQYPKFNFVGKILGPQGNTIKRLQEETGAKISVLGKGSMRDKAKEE

[7] = target: RBM3 (Homo sapiens, UniProt P98179)
Sequence of RBM3 (P98179 1-110): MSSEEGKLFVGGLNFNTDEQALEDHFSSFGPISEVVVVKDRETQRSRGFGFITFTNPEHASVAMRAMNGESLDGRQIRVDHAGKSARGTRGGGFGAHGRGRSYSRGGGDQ

[8] = target: T5, YTHDF3 (Homo sapiens, UniProt Q7Z739)
T5 sequence: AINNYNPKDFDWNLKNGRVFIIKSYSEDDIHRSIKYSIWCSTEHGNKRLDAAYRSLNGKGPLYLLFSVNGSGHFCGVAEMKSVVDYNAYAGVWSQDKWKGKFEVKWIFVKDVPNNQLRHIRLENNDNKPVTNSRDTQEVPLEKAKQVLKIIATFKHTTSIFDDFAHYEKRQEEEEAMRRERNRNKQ

[9] = target: T6, NOVA2(1-2) (Homo sapiens, UniProt Q9UNW9)
T6 sequence: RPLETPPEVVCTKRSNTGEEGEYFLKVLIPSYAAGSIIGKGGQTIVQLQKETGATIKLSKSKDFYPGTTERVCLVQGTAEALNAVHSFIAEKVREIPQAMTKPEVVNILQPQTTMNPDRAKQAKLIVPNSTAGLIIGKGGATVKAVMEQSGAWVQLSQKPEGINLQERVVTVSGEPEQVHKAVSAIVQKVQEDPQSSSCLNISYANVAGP

[10] = target: T7, SFRS4 (Homo sapiens, UniProt Q08170)
T7 sequence: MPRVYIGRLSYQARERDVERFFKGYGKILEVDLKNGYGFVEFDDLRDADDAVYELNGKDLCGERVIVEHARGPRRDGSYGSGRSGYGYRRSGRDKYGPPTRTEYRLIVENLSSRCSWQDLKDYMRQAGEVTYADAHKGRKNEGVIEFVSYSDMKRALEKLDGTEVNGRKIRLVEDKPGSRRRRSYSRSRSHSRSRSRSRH

Sequence	binding signal [1] [fluorescence intensity]	binding signal [2] [fluorescence intensity]	binding signal [3] [fluorescence intensity]	binding signal [4] [fluorescence intensity]	binding signal [5] [fluorescence intensity]	binding signal [6] [fluorescence intensity]	binding signal [7] [fluorescence intensity]	binding signal [8] [fluorescence intensity]	binding signal [9] [fluorescence intensity]	binding signal [10] [fluorescence intensity]
UGAGGUAGUAGGUUGUAUGGUU	45.27 ± 0.0778	43.3 ± 11.8	62 ± 3.02	151 ± 4.54	23.9 ± 4.74	25.6 ± 0.417	1642 ± 12.9	117 ± 1.29	26.8 ± 4.61	206 ± 51.4
UGAGGUAGUAGGUUGUGUGGUU	50.2 ± 0.997	80.9 ± 8.52	50.1 ± 2.09	230 ± 23.8	24.3 ± 4.36	28.3 ± 5.26	1550 ± 33.7	129 ± 9.2	40.2 ± 2.14	339 ± 8.46
UGAGGUAGUAGGUUGUAUAGUU	22.1 ± 0.665			40.73 ± 0.318		22.6 ± 1.88	669 ± 18.7	30 ± 0.891		20.4 ± 3.62
CAGUGCAAUGAUGAAAGGGCAU	34 ± 2.81		38.8 ± 4.95	67.57 ± 0.354		25.1 ± 9.81	1390 ± 40.6	52.8 ± 5.03	71.4 ± 9.69	236 ± 1.78
UAGCUUAUCAGACUGAUGUUGA							409 ± 132			
AGAGGUAGUAGGUUGCAUAGUU	36.3 ± 3	27 ± 3	23.2 ± 2.64	152 ± 6.66	20.1 ± 1.45	21.6 ± 3.36	2295 ± 10	60.7 ± 7.12	151 ± 5.8	238 ± 11.7
